Holding throughout (set-up): scale not given: direction of the effect not stated beside the values
In experiment [1] the target is Protein translocase subunit SecA (Escherichia coli (strain K12)) (UniProt P10408). Nature of the experiment: Assay to Identify E. coli SecA ATPase Inhibitors. Conditions: 30 µM. Type of experiment: functional.
Experiment [2] concerns the target T1, Ubiquitin-activating enzyme e1, putative (Leishmania donovani (strain BPK282A1)) (UniProt E9BSI1).
T1 sequence (whole entry): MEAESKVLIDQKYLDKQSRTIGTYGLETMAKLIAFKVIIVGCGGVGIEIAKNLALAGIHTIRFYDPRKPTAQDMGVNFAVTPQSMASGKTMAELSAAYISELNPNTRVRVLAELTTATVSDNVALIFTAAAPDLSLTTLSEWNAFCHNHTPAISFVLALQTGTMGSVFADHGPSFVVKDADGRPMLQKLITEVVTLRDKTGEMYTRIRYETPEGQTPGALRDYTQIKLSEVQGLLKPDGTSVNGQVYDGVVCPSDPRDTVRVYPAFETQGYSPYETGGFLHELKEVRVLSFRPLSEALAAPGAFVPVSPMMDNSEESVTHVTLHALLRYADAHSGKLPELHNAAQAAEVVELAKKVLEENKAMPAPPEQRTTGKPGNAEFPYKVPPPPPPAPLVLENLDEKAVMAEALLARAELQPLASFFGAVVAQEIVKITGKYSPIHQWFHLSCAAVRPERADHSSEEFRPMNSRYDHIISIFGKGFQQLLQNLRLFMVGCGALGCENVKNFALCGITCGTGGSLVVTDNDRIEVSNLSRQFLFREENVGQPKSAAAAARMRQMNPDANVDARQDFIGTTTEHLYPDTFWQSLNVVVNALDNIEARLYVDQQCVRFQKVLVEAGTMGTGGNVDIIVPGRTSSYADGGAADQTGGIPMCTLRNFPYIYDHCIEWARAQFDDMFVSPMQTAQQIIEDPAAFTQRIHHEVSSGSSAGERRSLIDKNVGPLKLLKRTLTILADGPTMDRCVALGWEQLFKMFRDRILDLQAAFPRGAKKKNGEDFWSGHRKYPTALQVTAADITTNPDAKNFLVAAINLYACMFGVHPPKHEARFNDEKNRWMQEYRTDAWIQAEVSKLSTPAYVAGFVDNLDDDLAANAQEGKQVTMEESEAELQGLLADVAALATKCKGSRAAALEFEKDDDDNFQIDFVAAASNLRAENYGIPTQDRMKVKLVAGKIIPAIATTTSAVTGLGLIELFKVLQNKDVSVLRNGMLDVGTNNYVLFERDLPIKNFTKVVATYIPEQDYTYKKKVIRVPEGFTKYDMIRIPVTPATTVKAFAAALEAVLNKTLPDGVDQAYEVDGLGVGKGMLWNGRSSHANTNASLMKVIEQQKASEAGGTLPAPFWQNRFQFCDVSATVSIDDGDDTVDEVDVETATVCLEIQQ
Put plainly: Leishmania donovani Ubiquitin Activating Enzyme (LdE1). Type of experiment: functional. The settings on record: 30 µM.

Experiment [3] deals with Sialic acid-binding Ig-like lectin 9 (Homo sapiens) (UniProt Q9Y336). Put plainly: Hs-Siglec9 ALPHAscreen SOP 20170721. The settings on record: 10 µM.
Sialic acid-binding Ig-like lectin 9 (Homo sapiens), sequence (Q9Y336 whole entry): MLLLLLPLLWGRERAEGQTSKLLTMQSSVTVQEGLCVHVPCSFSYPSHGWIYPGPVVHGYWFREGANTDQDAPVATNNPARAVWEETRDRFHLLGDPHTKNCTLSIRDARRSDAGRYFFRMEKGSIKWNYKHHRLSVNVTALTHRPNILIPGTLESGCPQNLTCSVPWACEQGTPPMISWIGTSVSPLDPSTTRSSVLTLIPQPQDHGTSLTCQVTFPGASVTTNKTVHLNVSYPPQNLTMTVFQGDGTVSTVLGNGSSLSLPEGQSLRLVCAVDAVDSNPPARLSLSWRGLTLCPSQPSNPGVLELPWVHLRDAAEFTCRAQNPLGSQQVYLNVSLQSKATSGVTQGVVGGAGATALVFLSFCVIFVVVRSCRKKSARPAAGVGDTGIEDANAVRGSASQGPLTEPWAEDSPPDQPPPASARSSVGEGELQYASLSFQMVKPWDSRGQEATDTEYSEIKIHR
A further experiment deals with Trypanosoma cruzi. Nature of the experiment: Trypanosoma cruzi phosphomannomutase and mannose-1-phosphate guanylyltransferase assay. Type of experiment: functional. Conditions: 10 µM.
Experiment [4] concerns the target T2, Arginase-2, mitochondrial (Homo sapiens) (UniProt P78540).
T2 sequence (whole entry): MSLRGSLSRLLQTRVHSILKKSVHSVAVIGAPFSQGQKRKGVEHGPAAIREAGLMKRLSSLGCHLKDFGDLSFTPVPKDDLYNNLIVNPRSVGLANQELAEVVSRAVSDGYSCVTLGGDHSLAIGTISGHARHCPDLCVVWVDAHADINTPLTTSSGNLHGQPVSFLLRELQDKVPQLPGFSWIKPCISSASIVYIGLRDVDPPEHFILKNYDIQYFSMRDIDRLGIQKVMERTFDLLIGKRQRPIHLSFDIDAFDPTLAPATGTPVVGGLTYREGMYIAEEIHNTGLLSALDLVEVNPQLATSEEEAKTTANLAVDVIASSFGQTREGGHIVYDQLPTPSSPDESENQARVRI
Put plainly: in vitro enzyme assay to detect the production of urea directly proportional to the activity of Arginase II. Further: in the data most compounds retested in dose-response had high values. Type of experiment: functional. The settings on record: 33.3 µM.

Experiment [5] concerns the target T3, Proteasome subunit beta (Trypanosoma cruzi) (UniProt O96673).
T3 sequence (whole entry): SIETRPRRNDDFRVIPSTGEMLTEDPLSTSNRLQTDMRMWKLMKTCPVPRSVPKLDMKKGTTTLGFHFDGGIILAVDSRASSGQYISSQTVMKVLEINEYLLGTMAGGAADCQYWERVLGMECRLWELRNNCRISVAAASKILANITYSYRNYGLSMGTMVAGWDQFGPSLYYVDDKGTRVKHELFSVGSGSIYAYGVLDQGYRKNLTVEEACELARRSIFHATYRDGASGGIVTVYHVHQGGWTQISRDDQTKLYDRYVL
Put plainly: Trypanosoma cruzi proteasome chymotrypsin-like activity (TcProtChymo) assay. Further: in the data most compounds retested in dose-response had high values. Type of experiment: functional. Conditions: 9.37 µM.

The species entered for a further experiment is Homo sapiens. Nature of the experiment: To identify inhibition of the IFN signalling (Jak-Stat) pathway via expression of an eGFP reporter gene under the control of an IFN-stimulated response element (ISRE) containing MxA promoter. Type of experiment: functional. The settings on record: 30 µM.
For experiment [6], the target named is T4, Tyrosyl-tRNA synthetase, putative (Trypanosoma cruzi (strain CL Brener)) (UniProt Q4DSP6).
T4 sequence (whole entry): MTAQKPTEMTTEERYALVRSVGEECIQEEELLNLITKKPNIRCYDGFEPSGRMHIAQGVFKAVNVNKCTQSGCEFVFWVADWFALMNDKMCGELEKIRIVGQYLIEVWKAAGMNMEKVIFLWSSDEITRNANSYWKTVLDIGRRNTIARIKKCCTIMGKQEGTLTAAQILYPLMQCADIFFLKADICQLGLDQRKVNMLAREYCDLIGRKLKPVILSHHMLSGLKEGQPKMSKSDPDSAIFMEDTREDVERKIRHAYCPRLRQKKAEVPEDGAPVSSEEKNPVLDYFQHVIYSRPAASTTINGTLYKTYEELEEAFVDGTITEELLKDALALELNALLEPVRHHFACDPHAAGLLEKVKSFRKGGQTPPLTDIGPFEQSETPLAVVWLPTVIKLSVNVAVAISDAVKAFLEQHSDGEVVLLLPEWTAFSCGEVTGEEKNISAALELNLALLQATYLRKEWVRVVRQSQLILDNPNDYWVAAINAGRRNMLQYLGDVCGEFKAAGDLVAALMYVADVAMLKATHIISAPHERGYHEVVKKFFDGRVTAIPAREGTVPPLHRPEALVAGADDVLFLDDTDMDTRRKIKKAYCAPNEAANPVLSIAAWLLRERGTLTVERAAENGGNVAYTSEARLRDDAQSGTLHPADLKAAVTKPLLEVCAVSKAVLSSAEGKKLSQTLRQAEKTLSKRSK
Put plainly: Trypanosoma cruzi tyrosyl tRNA synthetase (TcYRS) _High Tyrosine SOP. Further: in the data most compounds retested in dose-response had high values. Type of experiment: functional. The settings on record: 30 µM.

Experiment [7] addresses T4, Tyrosyl-tRNA synthetase, putative (Trypanosoma cruzi (strain CL Brener)). Nature of the experiment: Trypanosoma cruzi tyrosyl tRNA synthetase (TcYRS) SOP. The settings on record: 30 µM. Type of experiment: functional.
The target of experiment [8] is Chromo domain-containing protein 1 (Saccharomyces cerevisiae (strain ATCC 204508 / S288c) (Baker's yeast)) (UniProt P32657). Put plainly: ScCHD-1 Enzyme Inhibition Assay. Further: in the data most compounds retested in dose-response had high values. Type of experiment: functional. Conditions: 30 µM.
Chromo domain-containing protein 1 (Saccharomyces cerevisiae (strain ATCC 204508 / S288c) (Baker's yeast)), sequence (P32657 whole entry, the tested form may be a part): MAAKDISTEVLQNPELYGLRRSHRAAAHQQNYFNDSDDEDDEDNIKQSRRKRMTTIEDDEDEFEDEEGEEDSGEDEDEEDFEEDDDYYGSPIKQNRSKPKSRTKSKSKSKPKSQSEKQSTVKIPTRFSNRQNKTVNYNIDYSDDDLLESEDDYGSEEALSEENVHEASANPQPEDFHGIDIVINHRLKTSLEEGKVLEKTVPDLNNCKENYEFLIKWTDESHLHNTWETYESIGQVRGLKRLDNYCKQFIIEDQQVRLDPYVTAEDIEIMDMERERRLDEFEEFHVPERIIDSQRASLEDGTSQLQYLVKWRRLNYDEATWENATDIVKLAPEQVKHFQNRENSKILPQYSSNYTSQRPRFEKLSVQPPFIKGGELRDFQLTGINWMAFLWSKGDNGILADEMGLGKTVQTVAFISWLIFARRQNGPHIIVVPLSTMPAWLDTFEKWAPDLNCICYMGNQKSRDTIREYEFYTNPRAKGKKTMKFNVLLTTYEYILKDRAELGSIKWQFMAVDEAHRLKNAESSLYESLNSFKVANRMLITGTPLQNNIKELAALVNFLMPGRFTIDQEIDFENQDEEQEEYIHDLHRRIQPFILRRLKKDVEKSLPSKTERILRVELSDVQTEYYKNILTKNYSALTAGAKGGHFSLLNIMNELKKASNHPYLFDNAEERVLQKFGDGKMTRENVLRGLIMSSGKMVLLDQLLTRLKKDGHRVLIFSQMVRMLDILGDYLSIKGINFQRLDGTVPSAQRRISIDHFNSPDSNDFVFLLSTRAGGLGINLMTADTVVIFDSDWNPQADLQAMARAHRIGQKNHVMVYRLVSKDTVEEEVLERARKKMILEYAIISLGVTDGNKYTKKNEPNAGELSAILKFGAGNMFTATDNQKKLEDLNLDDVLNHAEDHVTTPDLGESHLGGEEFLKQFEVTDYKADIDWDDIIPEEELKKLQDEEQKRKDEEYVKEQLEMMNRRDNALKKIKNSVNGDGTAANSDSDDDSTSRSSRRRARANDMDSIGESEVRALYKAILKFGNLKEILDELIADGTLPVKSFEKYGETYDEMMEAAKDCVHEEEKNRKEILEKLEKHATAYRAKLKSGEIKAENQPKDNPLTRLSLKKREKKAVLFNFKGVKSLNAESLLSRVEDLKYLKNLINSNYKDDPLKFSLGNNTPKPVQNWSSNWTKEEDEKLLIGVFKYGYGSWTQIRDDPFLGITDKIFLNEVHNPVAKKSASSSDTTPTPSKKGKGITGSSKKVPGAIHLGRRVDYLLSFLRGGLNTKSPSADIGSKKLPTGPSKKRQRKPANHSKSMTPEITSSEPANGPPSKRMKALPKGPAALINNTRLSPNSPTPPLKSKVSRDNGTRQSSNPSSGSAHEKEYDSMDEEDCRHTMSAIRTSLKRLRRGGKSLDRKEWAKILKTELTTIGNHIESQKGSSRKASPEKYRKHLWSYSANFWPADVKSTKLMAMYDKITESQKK

This note sets out measurements from ChEMBL document CHEMBL3988442, “University of Dundee, Small-Polar-MMV Screening Library” (2021).

Molecules are shown by their SMILES. For part of these data: Results with a measured potency or affinity are listed apart.

Protein translocase subunit SecA (Escherichia coli (strain K12)), sequence (P10408 whole entry): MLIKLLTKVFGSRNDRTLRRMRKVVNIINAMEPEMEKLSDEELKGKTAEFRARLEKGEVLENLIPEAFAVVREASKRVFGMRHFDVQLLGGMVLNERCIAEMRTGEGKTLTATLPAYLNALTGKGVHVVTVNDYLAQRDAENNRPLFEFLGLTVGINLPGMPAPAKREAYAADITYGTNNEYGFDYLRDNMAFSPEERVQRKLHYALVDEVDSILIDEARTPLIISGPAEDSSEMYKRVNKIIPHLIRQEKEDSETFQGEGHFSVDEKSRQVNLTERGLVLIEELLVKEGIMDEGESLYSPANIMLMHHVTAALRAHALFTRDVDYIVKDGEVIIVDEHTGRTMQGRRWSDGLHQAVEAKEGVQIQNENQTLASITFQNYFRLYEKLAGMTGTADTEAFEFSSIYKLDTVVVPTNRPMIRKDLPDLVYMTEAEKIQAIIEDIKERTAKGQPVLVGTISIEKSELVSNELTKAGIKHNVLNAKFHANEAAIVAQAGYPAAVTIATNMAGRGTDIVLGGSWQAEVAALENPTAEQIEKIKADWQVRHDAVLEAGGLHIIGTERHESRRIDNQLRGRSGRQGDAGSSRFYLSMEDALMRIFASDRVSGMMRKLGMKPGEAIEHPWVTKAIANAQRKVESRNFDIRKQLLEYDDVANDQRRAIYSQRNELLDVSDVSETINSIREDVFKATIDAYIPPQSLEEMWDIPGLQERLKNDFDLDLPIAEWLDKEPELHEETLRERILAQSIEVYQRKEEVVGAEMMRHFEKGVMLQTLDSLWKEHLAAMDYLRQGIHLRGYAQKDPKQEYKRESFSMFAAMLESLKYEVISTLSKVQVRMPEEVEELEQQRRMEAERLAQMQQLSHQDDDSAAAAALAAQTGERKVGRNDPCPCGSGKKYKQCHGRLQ

Regarding `CNc1nc2c(s1)C(=O)CN(C(=O)NCc1ccccc1)C2`, the Percent Effect in experiment [1] was -2.61%; in experiment [2], 8%; in [3], -5.95%; with Trypanosoma cruzi, -8.84%; in experiment [4], 5.32%; in experiment [5], 9.41%. Moreover, the Percent Effect in the experiment listed under Homo sapiens was 15.2%; in experiment [6] it was 1.58%; in experiment [7] it was 2.56%; in experiment [8], -6.84%.

For the compound `N#Cc1cccc(S(=O)(=O)NC(=O)COc2ccc3c(c2)CCC3)c1`, the Percent Effect was -4.11% in experiment [1]; 12.8% in [2]; -9.11% in experiment [3]; 6.48% in the experiment on Trypanosoma cruzi; -0.82% in experiment [4]; 17% in experiment [5]. Also, the Percent Effect in the experiment filed under Homo sapiens was 0.752%; in experiment [6], 0.478%; in [7], 20.5%; in experiment [8], -4.5%.

With `Cc1cc(OCC(=O)N2CCCC(c3ccn[nH]3)C2)no1` (stereo not given), the Percent Effect in experiment [1] is -3.04%; in experiment [2], 5.33%; in [3], 5.5%; in the experiment with Trypanosoma cruzi, -5.62%; in experiment [4], 3.55%; in [5], 6.36%. Further, the Percent Effect in the experiment filed under Homo sapiens was 3.56%; in experiment [6], 3.68%; in [7], 7.69%; in experiment [8], -8.42%.

With `O=C(C1CCCC1)N1CCC2(CC1)COCCN2CC1CC1`, the Percent Effect is -2.73% in [1]; 16.9% in experiment [2]; -2.04% in [3]; -1.31% in the experiment on Trypanosoma cruzi; 5.02% in experiment [4]; 10% in experiment [5]. In addition, the Percent Effect in the experiment filed under Homo sapiens is 9.54%; in experiment [6], 11.6%; in experiment [7], 15%; in experiment [8], -9.88%.

Regarding `O=C1CC(c2ccccc2)C2(CCN(Cc3ccccn3)CC2)N1` (stereo not given), the Percent Effect was 0.295% in experiment [1]; 22.1% in experiment [2]; -3.53% in experiment [3]; -5.25% in the experiment with Trypanosoma cruzi; 3.2% in [4]; 8.33% in [5]. Also, the Percent Effect in the experiment filed under Homo sapiens is 18.5%; in [6], 7.73%; in [7] it was 15%; in experiment [8], -9.1%.

On to `CC(=O)N1[C@@H](C(=O)NCC2CC2)C[C@@H]2CN(Cc3ccco3)C[C@@H]21`, for which the Percent Effect in [1] was -0.254%; in [2], 22.1%; in experiment [3], -5.46%; with Trypanosoma cruzi it was -0.938%; in experiment [4] it was 3.2%; in [5] it was 12.1%. Besides, the Percent Effect in the experiment listed under Homo sapiens was 9.99%; in experiment [6], 3.87%; in experiment [7], 7.5%; in [8], -7.56%.

On to `CNc1snc(C)c1C(=O)N1CCCC(n2ccnc2C(C)C)C1` (stereo not given), for which the Percent Effect in experiment [1] was -0.908%; in [2], 0%; in [3] it was 1.03%; with Trypanosoma cruzi, 2.21%; in experiment [4], 0.444%; in [5], 5%. Moreover, the Percent Effect in the experiment filed under Homo sapiens was 14.7%; in experiment [6], 1.58%; in [7], 0%; in [8], -1.07%.

As to `Cc1noc(C2CCN(C(=O)c3ccc(N(C)C)nc3)CC2)n1`, the Percent Effect in [1] is -1.18%; in experiment [2] it was 12.8%; in [3], -5.05%; with Trypanosoma cruzi, 3.29%; in [4] it was 1.23%; in experiment [5] it was -0.0853%. In addition, the Percent Effect is 13.1% in the experiment filed under Homo sapiens, 8.13% in experiment [6], 20.5% in [7] and -1.36% in experiment [8].

Take `O=C(CSC1CCc2ccccc2NC1=O)NCCc1ccco1` (stereo not given): the Percent Effect was -1.93% in experiment [1]; 18.9% in experiment [2]; 2.64% in experiment [3]; 3.98% in the experiment on Trypanosoma cruzi; 11.5% in [4]; 18% in [5]. The Percent Effect in the experiment filed under Homo sapiens was 16.5%; in experiment [6] it was 3.72%; in experiment [7], 17.1%; in experiment [8], -0.493%.

As for `CNC(=O)[C@@H]1C[C@H]2CN(Cc3nccs3)C[C@H]2N1C`, the Percent Effect in [1] is 0.644%; in experiment [2], 27.3%; in experiment [3] it was -2.68%; with Trypanosoma cruzi, 0.75%; in [4], 2.28%; in [5], 19.7%. The Percent Effect in the experiment listed under Homo sapiens was 11.3%; in [6], 12.6%; in experiment [7] it was 22.5%; in experiment [8], -5.35%.

`CCCn1[nH]cc/c1=N\C(=O)CN1CCc2cnc(CC)nc2C1`: the Percent Effect in [1] is 0.849%; in experiment [2], 0%; in experiment [3] it was 1.8%; in the experiment on Trypanosoma cruzi, -2.61%; in experiment [4] it was 9.76%; in [5] it was 2.29%. In addition, the Percent Effect in the experiment listed under Homo sapiens was determined as 3.62%; in [6], 11.1%; in experiment [7], 7.69%; in experiment [8], 5.4%.

Take `CCC(O)CN1CCN(C(=O)c2sccc2OC)CC1` (stereo not given): the Percent Effect was 0.313% in [1]; 7.79% in experiment [2]; 10.4% in experiment [3]; 2.24% with Trypanosoma cruzi; -3.89% in experiment [4]; 0.526% in experiment [5]. Further, the Percent Effect is 16.7% in the experiment listed under Homo sapiens, 3.92% in [6], 16.5% in experiment [7] and -3.7% in [8].
